Compound activity from PubChem BioAssay.
Many of the other results were omitted from the sample, so hits are more common in it than they were.
TbREL1 primary: TbREL1 inhibition, primary screen; 0.49% of 89,000 active; P86926; inhibition, % at 9.66 µM; TbREL1 RNA ligation, FRET fluorescence; AID 1117264;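 active means inhibition above the mean inhibition across all screened compounds plus 3 SD, cut at about 11% in these data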;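 further: 0% = plate median of test wells and 100% = NSC42067 control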
Target sequence (P86926 whole entry, looked up): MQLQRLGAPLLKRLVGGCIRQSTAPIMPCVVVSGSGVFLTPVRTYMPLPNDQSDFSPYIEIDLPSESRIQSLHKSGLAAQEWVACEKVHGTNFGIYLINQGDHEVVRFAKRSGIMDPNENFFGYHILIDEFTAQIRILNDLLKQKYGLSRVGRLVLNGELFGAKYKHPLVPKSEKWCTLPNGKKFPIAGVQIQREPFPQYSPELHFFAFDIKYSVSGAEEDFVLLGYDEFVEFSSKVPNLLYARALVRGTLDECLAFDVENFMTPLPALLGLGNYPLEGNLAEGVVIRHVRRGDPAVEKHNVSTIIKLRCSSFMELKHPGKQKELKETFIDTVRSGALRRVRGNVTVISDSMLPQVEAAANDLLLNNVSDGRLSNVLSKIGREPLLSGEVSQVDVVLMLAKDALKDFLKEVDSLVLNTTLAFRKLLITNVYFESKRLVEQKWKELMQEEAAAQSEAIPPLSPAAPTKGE
TbREL1 confirm: TbREL1 inhibition, confirmation | shares compounds with TbREL1 primary | TbREL1 RNA ligation, FRET fluorescence | inhibition, % at 9.66 µM | 37% of 390 active | AID 1117282;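 active means mean inhibition across replicates above a set limit taken from the earlier primary screen, cut at about 11% in these data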;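 further: 0% = REL1 with substrate and DMSO and 100% = REL1 plus control inhibitor NSC42067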
* = called active by the depositor.

SMILES	TbREL1 primary	others
S=P(c1ccccc1)(c1ccccc1)c1cnc2ccccn12	2
CCOC(=O)CC1c2ccccc2-n2nncc2CN1C (configuration not stated)	5
Cc1cc(N2CCNC[C@H]2C)ccc1N1CC[C@@H](O)C1	0
CCC(C)NC(=O)c1c(N)n(CC2CCCO2)c2nc3ccccc3nc12 (configuration not stated)	37*	TbREL1 confirm=29*
COC(=O)C1=C(c2ccc(S(C)(=O)=O)cc2)C[C@@H]2CC[C@H]1N2C(=O)NCc1cccc2ccccc12	-1
C[C@@H]1COc2cc(N3CCN(C)CC3)ccc2S(=O)(=O)N1	-2
N#CCCn1cc(C(=O)Nc2ccc(F)cc2)c(-c2ccc([N+](=O)[O-])cc2)n1	11*	TbREL1 confirm=4
CC(C)(C)Cc1nnc(NC(=O)COc2ccc(Cl)cc2Cl)o1	10
COc1ccc2c3c([nH]c2c1)[C@H](C=C(C)C)N1C(=O)[C@@H]2CCCN2C(=O)[C@@H]1C3	-5
CC(=O)O[C@H]1CC[C@@]2(C)C(=CC(=O)C3C2CC[C@@]2(C)C3C[C@H](OC(C)=O)[C@@H]2OC(C)=O)C1 (some centres not stated)	-3
CN1CCN(c2ccc(N)cc2)CC1	17*	TbREL1 confirm=11
CCC(C)OC(=O)c1c(N)n(Cc2cccs2)c2nc3ccccc3nc12 (configuration not stated)	7
Cn1c(=O)c2c(nc(N/N=C/c3c(O)n(-c4ccccc4)c(=S)[nH]c3=O)n2C)n(C)c1=O	3
CO[C@H]([C@H](C)/C=C/N(C)C=O)[C@@H](C)C(=O)CC[C@H](C)[C@H](O)[C@H](C)[C@H]1OC(=O)/C=C/C(C)=C/[C@H](O)[C@H](OC)C[C@@H]2C=CC[C@@H](C[C@H](OC)[C@@H](CO)[C@@H](OC)C[C@@H](OC)[C@@H]1C)O2	-6
C[C@H](NC(=O)OCc1ccccc1)[P+](=O)O	4
c1ccc(Cc2cnc(N3CCNCC3)nc2)cc1	5
N#CCCn1cc(C(=O)Nc2ccc([N+](=O)[O-])cc2)c(-c2ccccc2)n1	-2
c1ccc2oc(-c3ccc4c(c3)CNCc3cnnn3-4)cc2c1	1
Cc1cccn2c(NCC3CCCO3)c(C(C)C)nc12 (configuration not stated)	-1
COc1ccc(/C=N/N=C(/N)N[N+](=O)[O-])c(OC)c1	1
CCC(C)NC(=O)c1c(N)n(CCCOC)c2nc3ccccc3nc12 (configuration not stated)	44*	TbREL1 confirm=36*
C=CCCC(NC(=O)OCc1ccccc1)P(=O)(Oc1ccccc1)Oc1ccccc1 (configuration not stated)	1
O=C(c1ccc2c3c(cccc13)CC2)C1CCCN(CC2CC2)C1 (configuration not stated)	0
CCCCOCCCn1c(N)c(C(=O)OCCOC)c2nc3ccccc3nc21	0
CCCCn1c(NC(=O)c2ccco2)c(C(=O)OCC)c2nc3ccccc3nc21	34*	TbREL1 confirm=45*
CN1CCN(c2ccc(NC(=O)C(C)(C)C)cc2)CC1	-1
Cn1cc(P(=S)(c2ccccc2)c2ccccc2)c2ccccc21	1
CCCCn1c(N)c(C(=O)OCCOC)c2nc3ccccc3nc21	4
N/C(=N\N=C/c1ccc(-c2ccc(O)c(C(=O)O)c2)o1)N[N+](=O)[O-]	49*	TbREL1 confirm=17*
COP(=O)(C(=O)Nc1ccccc1)C(CC(C)C)NC(=O)OCc1ccccc1 (configuration not stated)	-4
